The subject of the assay is Schistosoma mansoni schistosomula (LE). The assay can be described thus: XTT viability relative to DMSO control; higher = more viable (less active). To be noted: 72 h; 10 µM. The procedure:
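XTT/PMS was then added for a further 24 h (72 h total) and A450 was read. % viability = (sample - heat-killed control)/(DMSO control - heat-killed control) x 100, from duplicate wells in two independent experiments.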
`COc1ccc(CN2CCOc3ccc(C(C)(O)CN(C)C)cc3C2)cc1C` (stereo not given): the XTT viability was determined as 120%.

Take `CNC(=O)C1Cc2ccccc2N1C(=O)Cc1ccc(F)cc1` (stereo not given): the XTT viability stood at 84.2%. Under `CC(C)n1ncc2c(C(=O)NCC(c3cccs3)N3CCOCC3)cc(-c3ccccc3)nc21` (stereo not given) stands 71.6%; under `NC(CC(=O)c1ccc(Cl)cc1Cl)C(Cl)(Cl)Cl` (stereo not given), 69.2%. As for `O=C(Nc1cccc(-c2ccc(NCCCN3CCCC3)nc2)c1)c1ccccc1`, the XTT viability worked out at 67.8%. Under `COc1ccc(-c2cncc3ccc(C(=O)NCCCn4ccnc4)nc23)cc1` stands 121%; under `c1ccc2c(c1)CN(CC1CC1)CC1(CCN(Cc3c[nH]c4cnccc34)CC1)O2`, 58%; under `CCc1ccc(S(=O)(=O)Nc2cc(CN3CCN(CCC(C)C)CC3)ccc2C)cc1`, 85.8%. Under `CCNC(=O)C(C)Nc1nc(-c2cccnc2)nc2sc(C)c(C)c12` (stereo not given) stands 81.9%; under `CC(C)(C)n1nc(Cc2ccc(F)c(Cl)c2)c2c(N)ncnc21`, 98.7%.

Regarding `C[C@H](c1ccc2c(c1)CCCC2)N(C)c1ncc2c(N)nc(N)nc2n1`, the XTT viability was 39.1%.

In the case of `CN(C)CCNC(=O)N1CCCN(c2ncnc3cc(-c4ccccc4)sc23)CC1`, the XTT viability was determined as 106%.

With `Cc1cc(C)cc(COc2ccc3c(C)c(CCC(=O)O)c(=O)oc3c2C)c1`, the XTT viability came out at 79.3%.

`CC(C)N=c1cc2n(-c3ccc(Cl)cc3)c3ccccc3nc-2cc1Nc1ccc(Cl)cc1`: the XTT viability was found to be 16.6%.

As to `CCC(=O)Nc1ccccc1C(=O)Nc1ccccn1`, the XTT viability came to 87.3%.

For `CC(C)=CCC/C(C)=C\CNCCNC1C2CC3CC(C2)CC1C3` (stereo not given), the XTT viability amounted to 13.5%. With `FC(F)(F)c1nnc2ccc(Cl)nn12`, the XTT viability stood at 84%. Under `O=C(C1CCN(c2nnc(-n3cccc3)s2)CC1)N1CCC(Cc2ccccc2)CC1` stands 103%; under `CS(=O)(=O)c1ccc(C(=O)N(CC2CCCO2)c2nc3ccccc3s2)cc1[N+](=O)[O-]` (stereo not given), -7.96%; under `CCOc1ccc2cc(-c3nn(C(C)(C)C)c(N)c3C(N)=O)cnc2c1`, 75.2%. On to `Cc1ccc(S(=O)(=O)N2CCN(C(=O)c3cc(-c4ccccc4)[nH]n3)CC2)cc1`, for which the XTT viability turned out to be 82.6%.

Take `CN1CCC(NCc2cccc(-c3ccc(S(=O)(=O)NCc4ccccc4)cc3)c2)CC1`: the XTT viability came to 19.2%. `CCc1nc2ccc(Cl)cn2c1C(=O)NCc1ccc(N2CCC(c3ccc(OC(F)(F)F)cc3)CC2)cc1`: the XTT viability turned out to be 66.8%. For the compound `c1ccc(-c2[nH]c3ccccc3c2C(c2ccccn2)N2CCCC2)cc1` (stereo not given), the XTT viability was -3.4%.

With `CCOC(=O)NC(=O)c1ccsc1NC(=O)c1nc2ccccc2s1`, the XTT viability was found to be 134%. As to `CCOc1ccc(-c2nc(CNCCc3ccc(F)cc3)cs2)cc1`, the XTT viability is 2.26%. On to `Cc1ccc(NC(=O)c2nc[nH]c2C(=O)Nc2nc3ccccc3[nH]2)c(C)c1`, for which the XTT viability is 50.8%. For the compound `Cc1ccc(NC(=O)c2cc(S(=O)(=O)NC(C)(C)C)ccc2C)nc1`, the XTT viability came out at 90.2%. In the case of `Cc1cccnc1NC(=O)c1cccc(OCc2c(C)noc2C)c1`, the XTT viability worked out at 114%. `Cc1cc(Cl)ccc1NC(=O)CCc1ccc(S(=O)(=O)NCC(C)C)cc1`: the XTT viability was found to be 107%. As for `CCCS(=O)(=O)N1CCC(CO)(Cc2ccccc2C(F)(F)F)CC1`, the XTT viability was found to be 95.7%.

As to `Cn1ccnc1CNCCS(=O)(=O)c1cccc(Nc2ccc(-c3cccc(F)c3)cn2)c1`, the XTT viability was found to be 114%.

Consider `Cc1cc2ccccc2n1CC(=O)N1CC(C(=O)N2CCCCC2)Oc2ccccc21` (stereo not given), for which the XTT viability was 71.5%. The result for `CCCCCCCCCCCCCCCCOP(=O)([O-])OCC[N+](C)(C)C` reads 127%; that for `COc1cncc(-c2cncc(N3CCN(c4ccncc4)CC3)n2)c1`, 103%; that for `Cc1[nH]c2cc(F)cc(F)c2c(=O)c1-c1ccc(Oc2ccc(OC(F)(F)F)cc2)cc1`, 74.6%. On to `Cc1cc(NC(=O)c2ccc(Oc3ccc(Cl)cc3O)o2)no1`, for which the XTT viability came out at 99.6%. On to `CN1CCN(c2nccc3[nH]c(-c4cccc(F)c4)cc23)CC1`, for which the XTT viability worked out at 66.3%.

Take `O=C(C1CCCCC1)N1CC(=O)N2CCc3ccccc3C2C1` (stereo not given): the XTT viability was found to be 97.3%. For `CO[C@@H](C(=O)N1Cc2[nH]nc(NC(=O)c3ccc(N4CCN(C)CC4)cc3)c2C1)c1ccccc1`, the XTT viability is 97.4%.

These data come from the supplement of paper PMC6805474.
